Measured values: paper PMC4336329 (PLoS ONE, 2015)
The whole screen tested about 310,000 compounds, of which about 14,000 (4.5%) showed an effect of 50% or more. The effect is printed as a negative number. The list comes from a sample in which strong results are over-represented; it also holds similar structures and randomly drawn compounds.

These compounds were tested against human ether-à-go-go-related gene (hERG) potassium channel (human, UniProt Q12809) (assay: primary screen, population patch clamp on CHO cells stably expressing hERG; higher = less effect of the substance).
human ether-à-go-go-related gene (hERG) potassium channel, sequence (Q12809 whole entry, looked up): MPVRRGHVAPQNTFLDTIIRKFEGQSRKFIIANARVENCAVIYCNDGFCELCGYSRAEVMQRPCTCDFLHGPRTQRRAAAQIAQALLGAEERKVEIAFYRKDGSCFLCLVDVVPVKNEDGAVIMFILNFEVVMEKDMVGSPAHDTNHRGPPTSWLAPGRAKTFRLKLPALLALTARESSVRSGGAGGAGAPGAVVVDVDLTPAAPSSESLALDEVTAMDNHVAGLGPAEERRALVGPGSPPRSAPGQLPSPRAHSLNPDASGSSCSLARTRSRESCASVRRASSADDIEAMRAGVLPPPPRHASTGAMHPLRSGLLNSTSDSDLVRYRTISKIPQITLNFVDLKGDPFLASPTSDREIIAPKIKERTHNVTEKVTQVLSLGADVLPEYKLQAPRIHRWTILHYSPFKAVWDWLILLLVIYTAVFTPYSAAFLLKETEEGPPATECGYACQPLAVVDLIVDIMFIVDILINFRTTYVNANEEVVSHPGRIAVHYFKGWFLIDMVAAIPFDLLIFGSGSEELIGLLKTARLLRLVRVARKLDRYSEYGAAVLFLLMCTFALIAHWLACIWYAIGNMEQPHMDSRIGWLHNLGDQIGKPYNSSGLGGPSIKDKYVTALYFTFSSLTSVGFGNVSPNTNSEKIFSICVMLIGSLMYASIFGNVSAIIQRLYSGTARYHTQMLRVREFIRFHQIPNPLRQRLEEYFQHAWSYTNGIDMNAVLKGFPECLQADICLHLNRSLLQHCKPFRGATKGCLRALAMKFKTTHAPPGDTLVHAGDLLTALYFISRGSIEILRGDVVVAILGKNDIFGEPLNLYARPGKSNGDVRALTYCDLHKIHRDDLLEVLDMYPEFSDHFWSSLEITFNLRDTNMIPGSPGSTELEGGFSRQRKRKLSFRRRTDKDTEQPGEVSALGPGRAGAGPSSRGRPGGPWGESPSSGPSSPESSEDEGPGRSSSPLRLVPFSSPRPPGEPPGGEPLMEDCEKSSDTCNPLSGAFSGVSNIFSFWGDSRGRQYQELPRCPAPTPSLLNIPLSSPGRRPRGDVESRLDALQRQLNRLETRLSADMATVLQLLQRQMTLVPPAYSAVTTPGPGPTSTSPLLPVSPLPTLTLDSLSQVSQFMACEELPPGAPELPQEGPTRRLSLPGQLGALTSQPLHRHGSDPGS
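Note: peak tail current of the secondary pulse compared with the same well before compound.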

Point of comparison: COc1ccc(NS(=O)(=O)c2cccc(C(=O)N3CCCCCCC3)c2)cc1, “hERG current change (%, negative = inhibition) at 10uM” value -28.9%. Against it:
- O=c1ccn(Cc2ccc(F)cc2)c2ccnc(C(F)(F)F)c12 — higher, -25.9%
- CCN(CC)S(=O)(=O)c1ccc(N2CCCC2)c(NC(=O)C2=COCCO2)c1 — lower, -40%
- CCn1c(/C=C/c2cc[n+](C)cc2)nc2ccccc21.[I-] — higher, 15%
- COC(=O)Cn1cc(/C=C/c2cc[n+](C)cc2)c2ccccc21.[I-] — higher, 5.7%
- CCn1cc(/C=C/c2cc[n+](C)cc2)c2ccccc21.[I-] — lower, -56.1%
- CN(C)c1ccc(-c2nc3cc(N)ccc3o2)cc1 — higher, 6.31%
- CCCCNC(=O)c1cc2c(=O)n3cccc(C)c3nc2n(Cc2ccncc2)c1=N — lower, -75.1%
- Cc1cccn2c(=O)c3cc(C(=O)N4COCC4(C)C)n(Cc4ccccc4)c3nc12 — higher, 1.23%
- COCCNC(=O)c1cc2c(=O)n3cccc(C)c3nc2n(Cc2ccncc2)c1=N — lower, -70%
- CCCCNC(=O)c1cc2c(=O)n3cccc(C)c3nc2n(Cc2ccccc2)c1=N — lower, -77.6%
- COCCNC(=O)c1cc2c(=O)n3cccc(C)c3nc2n1C — higher, 11.7%
- CCCCNC(=O)c1cc2c(=O)n3cccc(C)c3nc2s1 — higher, 7.96%
- CCNC(=O)c1cc2c(=O)n3cccc(C)c3nc2n(Cc2ccc(C)cc2)c1=N — lower, -88%
- CCc1cc2c(NC(Cc3c[nH]c4ccccc34)C(=O)O)nc(C)nc2s1 (stereo not drawn) — higher, 31.3%
- COCC(=O)Nc1ccc(S(=O)(=O)Nc2ccccn2)cc1 — higher, 17.8%
- Cc1ccc(S(=O)(=O)NCCOc2cc(C)ccc2C)cc1 — higher, -6.41%
- Cc1c(NC(=O)CSc2n[nH]c(-c3ccccc3)n2)c(=O)n(-c2ccccc2)n1C — higher, 3.93%
- CC1=C(C(=O)Nc2ccc(C(=O)NCCCN3CCCCC3)cc2)SCCO1 — higher, -24.8%
- CN(N)N=Nc1nc2c([nH]1)c(=O)n(C)c(=O)n2C — higher, 0.0258%
- Cc1cc(C)cc(SCc2noc(C(=O)NC(C)C)c2C(=O)O)c1 — higher, 33.6%
- C=CCNC(=O)c1cnn(-c2ccccc2)c1-c1ccccc1 — higher, 10.4%
- Cc1ccc(NCc2nnc(SCC(=O)Nc3nnc(C)s3)n2C)cc1 — higher, -1.72%
- COC(=O)C1CCN(C(=O)c2cc3c(=O)n4cccc(C)c4nc3n2Cc2ccccc2)CC1 — higher, 13.2%
- Cc1cccn2c(=O)c3cc(C(=O)NC(C)C)c(=N)n(Cc4ccncc4)c3nc12 — lower, -72.4%
- Cc1ccc(S(=O)(=O)c2cc3c(=O)n4cccc(C)c4nc3n(Cc3ccncc3)c2=N)cc1 — lower, -40.8%
- COc1cccc(NC(=S)N(CCN(C)C)Cc2cccs2)c1 — higher, -10.5%
- COc1ccc(NC(=S)N(CCCN2CCCCC2)Cc2cccs2)cc1 — lower, -61%
- COc1cccc(NC(=S)N(CCCN2CCC(C)CC2)Cc2cccs2)c1 — lower, -59.2%
- COc1ccc(NC(=S)N(CCCN2CCN(C)CC2)Cc2cccs2)cc1 — lower, -53.4%
- COc1cccc(NC(=S)N(CCCN2CCOCC2)Cc2cn(C)c3ccccc23)c1 — higher, -10.7%
- COc1ccc(NC(=S)N(CCCN2CCOCC2)Cc2cn(C)c3ccccc23)cc1 — higher, -16.8%
- COc1ccc(NC(=S)N(CCCN2CCC(C)CC2)Cc2cccs2)cc1 — lower, -68.2%
- COc1ccc(NC(=S)N(CCCN2CCCC2)Cc2cccs2)cc1 — lower, -48%
- COc1ccc(NC(=S)N(CCN(C)C)Cc2cccs2)cc1 — lower, -33.9%
- CCCCN(C(=O)c1ccc(-c2ccc(Cl)cc2)o1)c1c(N)n(CCC)c(=O)[nH]c1=O — higher, 0.856%
- O=C(NC1CCCC1)C(c1cccs1)N(Cc1ccco1)C(=O)Cn1nnc(-c2cccs2)n1 (stereo not drawn) — higher, 2.45%
- CCC1CCCCN1C(=S)Nc1cccc(S(=O)(=O)N(C)C)c1 (stereo not drawn) — higher, -6.73%
- CCOP(=S)(OCC)Oc1cc(C)oc(=O)c1Cl — higher, 19.6%
- COc1cc(C2=NOC(C(=O)NC3CCCCC3)C2)cc(OC)c1OC (stereo not drawn) — higher, -8.08%
- Cc1cc(C)[n+](-c2ccc(Oc3ccccc3)c(S(=O)(=O)[O-])c2)[nH]1 — higher, 13.6%
- CC(=O)Nc1ccc2c(c1)C(=O)N(c1cccc3ccccc13)C2=O — higher, -9.32%
- COc1ccc(NP(=O)(Oc2ccc(Cl)cc2)Oc2ccc(Cl)cc2)cc1OC — higher, -16.6%
- O=C(OC1CCOC1=O)c1cncc(Br)c1 (stereo not drawn) — higher, -15.7%
- Nc1ccc(-c2ccc(N)c(C(=O)O)c2)cc1C(=O)O — higher, 7.74%
- CC(=O)NC12CC3CC(C1)CC(C(=O)Nc1nccs1)(C3)C2 — higher, 6.58%
- CC(OC(=O)Cn1cnc2c1c(=O)n(C)c(=O)n2C)C(=O)NC1CCCCC1C (stereo not drawn) — higher, 15.4%
- CCC(c1nnnn1C1CCCCC1)N1CCN(C(=O)c2ccco2)CC1.Cl (stereo not drawn) — higher, -11.4%
- COc1cc(/C=N/Nc2cccc(C)c2)ccc1OC(=O)c1ccco1 — higher, 23.4%
- COc1ccc(NC(=S)N(CCCN2CCCC2)Cc2cccn2Cc2ccc(Cl)cc2)cc1Cl — higher, -6.98%
- COc1ccc(NC(=S)NCCN2CCC(C)CC2)cc1Cl — lower, -30.5%
- COc1ccc(NC(=S)N(CCCN2CCC(C)CC2)Cc2cccs2)cc1Cl — lower, -73.1%
- Cn1c(Cn2nnc3ccccc32)nnc1SCC(=O)N1c2ccccc2Sc2ccccc21 — higher, -22.1%
- O=C(OCCN=C1NS(=O)(=O)c2ccccc21)c1ccncc1 — higher, -1.44%
- C/C(=N\NC(=O)Cn1cc([N+](=O)[O-])cn1)c1ccc(O)cc1 — higher, -5.56%
- COc1ccc(NS(=O)(=O)c2cccc(C(=O)NCC3(N4CCCCC4)CCCCC3)c2)cc1 — lower, -55.4%
- O=C(NCC1(N2CCCCC2)CCCCC1)c1cccc(S(=O)(=O)Nc2ccc(F)cc2)c1 — lower, -64%
- O=C(NCC1(N2CCOCC2)CCCCC1)c1cccc(S(=O)(=O)Nc2ccc(F)cc2)c1 — lower, -44.1%
- COc1ccc(NS(=O)(=O)c2cccc(C(=O)NCC3(N4CCOCC4)CCCCC3)c2)cc1 — lower, -36.7%
- O=C(c1cccc(S(=O)(=O)Nc2ccc(F)cc2)c1)N1CCCC1 — higher, -3.1%
